Results filed as inconclusive are left out. Activity calls are given as the source filed them. Unless noted, calls follow the shape of the dose curve; as a rule, active = well fitted curve in the direction sought with a large enough effect; inconclusive = small, poorly fitted or top-dose-only effect, or another doubt; inactive = no such curve, though single readings can be large; an effect the other way counts as inactive or inconclusive.
How the values were obtained:
[1] = qHTS Assay for Lipid Storage Modulators (AID 1519; calls by dose curve); details: Drosophila S3 cells, BODIPY lipid droplet/cell ratio, laser cytometry, cells loaded with oleic acid; for activity change, negative = inhibition: at 57.5 µM (top of the series)
Summary of the method: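 Cells seeded at 5,000 per well were treated with compounds over a concentration series and loaded with oleic acid (400 uM, as added). Lipid droplet fluorescence (488 nm excitation, 500-530 nm channel) was read by laser-scanning cytometry and normalized to 20 uM Triacsin C.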

[2] = target: Cytochrome P450 3A4 (Homo sapiens) (UniProt P08684); assay: qHTS Assay for Activators of Cytochrome P450 3A4 (AID 885); details: recombinant CYP3A4, Luciferin-PPXE luminescence, 60 min; series mostly up to 57.1 µM; also: nearly all actives have a fitted effect of over 65% in size
Summary of the method: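 Quantitative HTS format: compounds preincubated with 20nM human CYP3A4 and Luciferin-PPXE substrate at KM, reaction started by NADPH regeneration, stopped after 60 min, luciferase luminescence read 20 min later.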

[3] = Confirmation and Secondary Assay for Modulators of Hemoglobin Beta Chain Splicing at IVS2 654 locus (AID 910); details: HeLa EGFP-654 splicing reporter, GFP fluorescence, 48 h; series mostly up to 38.3 µM;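 also: HeLa cells stably carrying EGFP split by mutant beta-globin IVS2-654 intron; per-well total GFP intensity by laser scanning cytometry after 2-day treatment; % of control where 0% means no effect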
Summary of the method: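 Readout: per-well total peak green fluorescence (488 nm ex, 500–520 nm em) from objects 5–250 µm, reflecting correct splicing of an EGFP-654 reporter. Compounds were applied for 2 days at 37 °C to overnight-plated HeLa EGFP-654 cells; controls were DMSO and 500 nM IVS2-654 PNA.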

[4] = Confirmation and Secondary Assay for Modulators of Hemoglobin Beta Chain Splicing at IVS2 705 locus (AID 930); details: HeLa EGFP-705 splicing reporter, GFP fluorescence, 48 h; series mostly up to 38.3 µM;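 also: HeLa cells stably expressing the EGFP-705 splicing reporter; GFP fluorescence per well restored by corrected splicing of the IVS2-705 intron in EGFP; % of control where 0% means no effect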
Summary of the method: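 HeLa IVS2-705 EGFP reporter cells, 500/well, compound 2 d at 37C; correct splicing yields fluorescent EGFP. Control: 500 nM antisense PNA. Read-out: total peak GFP intensity.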

[5] = target: Ubiquitin carboxyl-terminal hydrolase 1 (Homo sapiens) (UniProt O94782); assay: Inhibitors of USP1/UAF1: Pilot qHTS (AID 504865); details: purified USP1/UAF1, Ub-rhodamine cleavage fluorescence; series mostly up to 54.9 µM;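 also: rhodamine fluorescence freed from ubiquitin-rhodamine substrate followed over time; top concentration of the series differs between compounds; % is scaled to controls: 0 for no effect and ±100 for the full control effect; nearly all actives have a fitted effect of over 35% in size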
Summary of the method: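 USP1/UAF1 complex (1nM) preincubated with compound 15 min at room temperature, then Ub-Rho substrate (150nM final) added. Fluorescence read kinetically at 480/540 nm, 6 reads every 60 seconds. Buffer: 50mM HEPES pH 7.8, 0.5mM EDTA, 0.1 mg/ml BSA, 1mM TCEP, 0.01% Tween-20.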

[6] = target: Lysosomal acid glucosylceramidase (Homo sapiens) (UniProt P04062); assay: Glucocerebrosidase-p2 (AID 348; in the data active = potency below about 10 µM; also: potency is read from the fitted curve at half-maximal effect); details: purified GBA, blue fluorogenic substrate, 40 min
Summary of the method: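 Compounds titrated from 0.6 nM upwards against 0.2 nM enzyme in pH 5.9 citric acid/KH2PO4, taurocholate, tween-20; blue fluorogenic substrate 80 uM, 40 min room temperature, stopped and read Ex 365/Em 440 for AC50.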

[7] = AP1 Signaling Pathway (AID 357; active = well fitted curve in either direction with a large enough effect, not every such curve was filed as active;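 also: ME-180 reporter cells stimulated with EGF at its EC50 level; % is scaled to controls: 0 for no effect and ±100 for the full control effect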); details: ME-180 AP-1-bla reporter, EGF-induced, beta-lactamase ratio, 5 h; at 7.69 µM (top of the series) unless noted
Summary of the method: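 Titration-series screen for positive or negative modulators of EC50 EGF-induced signaling in ME-180 cells carrying an AP-1-driven beta-lactamase reporter. After 5 hours at 37 degrees Celsius, CCF4 460nm/530nm emission ratio gave %Activity; AC50 values derived.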

[8] = target: Cytochrome P450 1A2 (Homo sapiens) (UniProt P05177); assay: p450-cyp1a2 (AID 410; calls by dose curve; also: potency is read from the fitted curve at half-maximal effect); details: recombinant CYP1A2, luciferin-ME demethylation, luminescence; series mostly up to 57 µM
Summary of the method: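 Luminescent readout of luciferin formed from Luciferin-ME by human CYP1A2; data normalized against complete inhibition by 57 uM furafylline. Enzyme 20nM, substrate 100uM at Km, 100mM KPO4 buffer, 60 min reaction at room temperature.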

[9] = NFAT Signaling Pathway (AID 444; active = well fitted curve in either direction with a large enough effect, not every such curve was filed as active;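 also: carbachol stimulus at about its EC50 of 1 µM final; % is scaled to controls: 0 for no effect and ±100 for the full control effect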); details: Jurkat NFAT-bla M1, carbachol, beta-lactamase ratio, 5 h; at 7.69 µM (top of the series) unless noted
Summary of the method: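 Read-out: CCF4 FRET ratio (460 nm/530 nm) after 1 h RT dye loading, used for %activity and AC50 from titration series. Cells: Jurkat NFAT-β-lactamase/M1 line, treated with compound plus 1 uM carbachol for 5 h, 37 °C.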

[10] = Stat Signaling Pathway (AID 446; active = well fitted curve in either direction with a large enough effect, not every such curve was filed as active;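 also: ME-180 cervical cancer cells given 40 pM IL-6 alongside compound; SIE-controlled beta-lactamase reporter measured as 460/530 nm FRET emission ratio; % is scaled to controls: 0 for no effect and ±100 for the full control effect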); details: ME-180 (cervical carcinoma) SIE beta-lactamase reporter, IL-6 stimulated, 5 h; at 7.69 µM (top of the series) unless noted
Summary of the method: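 IL-6/STAT signaling read in ME-180 cells via an SIE beta-lactamase reporter. Stimulus was 40 pM IL-6 (its AC50) for 5 hrs, so both activation and inhibition register.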

[11] = target: Glucocorticoid receptor (Homo sapiens) (UniProt P04150); assay: GR-GFP Redistribution (AID 450;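 active = compounds whose dose series gives a full or clear partial fitted curve of increased nuclear translocation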; also: potency is read from the fitted curve at half-maximal effect); details: U2OS GR-GFP nuclear translocation, laser cytometry, 2 h
[12] = target: Glucocorticoid receptor (Homo sapiens) (UniProt P04150); assay: GR-EFC Redistribution (AID 451; calls by dose curve; also: potency is read from the fitted curve at half-maximal effect); details: CHO-K1 GR-EFC translocation, beta-gal luminescence, 2 h
Summary of the method: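 Translocation of GR-ED fusion to nuclear EA restores b-gal, read by luminescence after 1 h room-temperature detection. Engineered CHO-K1 biosensor cells, 1,000/well, exposed 2 h at 37 C to titrations up to 46 uM final.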

[13] = target: Mitogen-activated protein kinase 10 (Mus musculus) (UniProt Q61831); assay: JNK3 AlphaScreen Assay (AID 530; active = well fitted curve in either direction with a large enough effect, not every such curve was filed as active;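 also: kinase came from lysate of stimulated human HepG2 cells; signal reports phosphorylation of biotinylated GST-cJun 1-79 at Ser73 with 10 µM ATP; % is scaled to controls: 0 for no effect and ±100 for the full control effect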); details: JNK3 lysate, c-Jun phosphorylation; series mostly up to 57.1 µM
Summary of the method: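 Compound titrations were preincubated 15 minutes at room temperature with substrate, antibody and pre-activated JNK3-containing HepG2 lysate. Reactions were started with 10 uM ATP and stopped with EDTA-containing bead buffer for AlphaScreen detection.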

[14] = target: 3',5'-cyclic-AMP phosphodiesterase 4B (Homo sapiens) (UniProt Q07343); assay: qHTS Assay for Inhibitors of PDE-IV (AID 607; active = well fitted activation curve with a large enough effect in the main read-out, with a control signal flat, not every such curve was filed as active; also: % of control where 0% means no effect); details: HEK293 ACTOne CNG channel cells, membrane potential fluorescence; series mostly up to 22.9 µM
Summary of the method: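 Live HEK293 cells with a modified cyclic nucleotide-gated (CNG) channel report intracellular cAMP via membrane-potential dye fluorescence (ex 535/em 590 nm). Endogenous PDE-IV was targeted. Compounds were tested at up to 22.9 uM final; RO 20-1724 100 uM served as control.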

[15] = target: Cytochrome P450 3A4 (Homo sapiens) (UniProt P08684); assay: qHTS Assay for Inhibitors and Substrates of Cytochrome P450 3A4 (AID 884); details: recombinant CYP3A4, Luciferin-PPXE luminescence; series mostly up to 57.1 µM; also: potency is read from the fitted curve at half-maximal effect; nearly all actives have a fitted effect of over 50% in size
Summary of the method: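 20 nM human CYP3A4 with 25 uM Luciferin-PPXE (at KM) in 200 mM KPO4, preincubated 10 min with compound; NADPH regeneration started a 60 min RT reaction. Luciferin detected by luminescence, normalized to 57 uM ketoconazole as full inhibition.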

[16] = target: Dual specificity protein kinase CLK4 (Homo sapiens) (UniProt Q9HAZ1); assay: qHTS Assay for Inhibitors of CDC-like Kinase 4 (Kinase-Glo Assay) (AID 1770); details: recombinant Clk4, Kinase-Glo ATP depletion luminescence; series mostly up to 66.7 µM; also: potency is read from the fitted curve at half-maximal effect; nearly all actives have a fitted effect of over 65% in size
Summary of the method: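 Recombinant human Clk4 (25 nM) phosphorylated RS repeat peptide (100 uM) with 1 uM ATP in Tris pH 7.5/MgCl2/EGTA/DTT/Triton buffer for 4.5 h at room temperature. Residual ATP was quantified by Kinase-Glo luciferase luminescence.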

[17] = target: Dual specificity protein kinase CLK4 (Homo sapiens) (UniProt Q9HAZ1); assay: qHTS Assay for Inhibitors of CDC-like Kinase 4 (ADP-Glo Assay) (AID 1771); details: recombinant CLK4, ADP-Glo luminescence; series mostly up to 80 µM; also: potency is read from the fitted curve at half-maximal effect; nearly all actives have a fitted effect of over 70% in size
Summary of the method: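 Luminescence from ADP-Glo reports ADP produced by 25 nM Clk4 acting on 100 uM RS repeat peptide with 1 uM ATP over 1 hr at room temperature; residual ATP is depleted before ADP is converted to ATP for detection.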

[18] = target: Dual specificity protein kinase CLK4 (Homo sapiens) (UniProt Q9HAZ1); assay: qHTS Assay for Inhibitors of CDC-like Kinase 4 (ADP-FP Assay) (AID 1795); details: Transcreener ADP fluorescence polarization; series mostly up to 50 µM; also: % is scaled to controls: 0 for no effect and ±100 for the full control effect; nearly all actives have a fitted effect of over 60% in size
Summary of the method: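 Recombinant human Clk4 (6.25 nM) phosphorylated RS repeat peptide (100 uM) with 1 uM ATP in Tris pH 7.5/MgCl2/EGTA/DTT/Triton buffer for one hour. ADP was quantified by Transcreener competitive fluorescence polarization against an ADP calibration curve.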

[19] = measured here: cell count channel max response
[20] = measured here: lipid channel max response

Chain of Dual specificity protein kinase CLK4 (Homo sapiens) (Q9HAZ1 whole entry, looked up): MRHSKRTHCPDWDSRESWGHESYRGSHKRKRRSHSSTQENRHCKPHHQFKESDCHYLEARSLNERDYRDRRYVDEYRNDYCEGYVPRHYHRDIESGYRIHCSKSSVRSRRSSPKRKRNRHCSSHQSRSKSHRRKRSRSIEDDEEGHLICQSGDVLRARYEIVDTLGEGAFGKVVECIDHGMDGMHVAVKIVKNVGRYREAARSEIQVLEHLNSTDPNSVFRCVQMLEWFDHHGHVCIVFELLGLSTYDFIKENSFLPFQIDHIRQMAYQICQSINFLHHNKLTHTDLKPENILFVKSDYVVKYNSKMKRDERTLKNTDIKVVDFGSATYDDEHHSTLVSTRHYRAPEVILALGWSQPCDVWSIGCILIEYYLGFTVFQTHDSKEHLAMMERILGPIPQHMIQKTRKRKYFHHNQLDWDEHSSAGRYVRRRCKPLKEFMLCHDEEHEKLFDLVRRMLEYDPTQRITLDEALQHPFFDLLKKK
Chain of Cytochrome P450 3A4 (Homo sapiens) (P08684 whole entry, looked up): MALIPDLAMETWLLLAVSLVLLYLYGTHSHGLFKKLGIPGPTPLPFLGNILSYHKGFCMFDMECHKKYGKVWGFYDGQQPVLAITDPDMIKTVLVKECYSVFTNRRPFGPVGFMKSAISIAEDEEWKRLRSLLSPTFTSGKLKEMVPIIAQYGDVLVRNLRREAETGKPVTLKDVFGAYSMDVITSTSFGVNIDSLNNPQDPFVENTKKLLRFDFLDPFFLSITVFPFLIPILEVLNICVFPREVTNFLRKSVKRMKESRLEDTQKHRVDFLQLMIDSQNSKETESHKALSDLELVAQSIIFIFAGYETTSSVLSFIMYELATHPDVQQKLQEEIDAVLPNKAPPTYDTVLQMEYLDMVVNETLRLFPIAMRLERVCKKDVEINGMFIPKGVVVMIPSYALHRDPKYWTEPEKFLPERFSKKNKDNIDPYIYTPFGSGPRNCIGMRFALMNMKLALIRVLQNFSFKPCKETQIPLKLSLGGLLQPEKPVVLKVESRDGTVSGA
Chain of Ubiquitin carboxyl-terminal hydrolase 1 (Homo sapiens) (O94782 whole entry, looked up): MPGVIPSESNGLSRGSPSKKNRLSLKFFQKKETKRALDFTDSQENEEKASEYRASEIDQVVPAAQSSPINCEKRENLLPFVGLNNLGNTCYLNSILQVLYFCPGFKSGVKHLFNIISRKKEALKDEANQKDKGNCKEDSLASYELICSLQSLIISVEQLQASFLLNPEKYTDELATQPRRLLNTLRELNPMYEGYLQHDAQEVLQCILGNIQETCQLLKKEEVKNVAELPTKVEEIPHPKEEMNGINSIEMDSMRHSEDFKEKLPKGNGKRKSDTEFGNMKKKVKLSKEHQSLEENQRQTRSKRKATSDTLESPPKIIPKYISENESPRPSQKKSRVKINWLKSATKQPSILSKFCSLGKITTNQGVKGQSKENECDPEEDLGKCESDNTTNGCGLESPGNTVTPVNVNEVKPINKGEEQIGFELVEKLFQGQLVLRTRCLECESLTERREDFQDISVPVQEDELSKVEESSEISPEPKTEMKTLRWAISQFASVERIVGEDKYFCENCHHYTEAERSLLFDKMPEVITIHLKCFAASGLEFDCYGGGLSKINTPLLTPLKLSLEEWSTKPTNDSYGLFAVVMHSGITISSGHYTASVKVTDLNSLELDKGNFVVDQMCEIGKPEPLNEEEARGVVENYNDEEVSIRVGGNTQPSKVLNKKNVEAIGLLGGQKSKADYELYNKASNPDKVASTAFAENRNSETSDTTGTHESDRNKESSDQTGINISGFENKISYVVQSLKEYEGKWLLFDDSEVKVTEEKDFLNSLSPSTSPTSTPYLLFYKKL
Chain of Glucocorticoid receptor (Homo sapiens) (P04150 whole entry, looked up, the tested form may be a part): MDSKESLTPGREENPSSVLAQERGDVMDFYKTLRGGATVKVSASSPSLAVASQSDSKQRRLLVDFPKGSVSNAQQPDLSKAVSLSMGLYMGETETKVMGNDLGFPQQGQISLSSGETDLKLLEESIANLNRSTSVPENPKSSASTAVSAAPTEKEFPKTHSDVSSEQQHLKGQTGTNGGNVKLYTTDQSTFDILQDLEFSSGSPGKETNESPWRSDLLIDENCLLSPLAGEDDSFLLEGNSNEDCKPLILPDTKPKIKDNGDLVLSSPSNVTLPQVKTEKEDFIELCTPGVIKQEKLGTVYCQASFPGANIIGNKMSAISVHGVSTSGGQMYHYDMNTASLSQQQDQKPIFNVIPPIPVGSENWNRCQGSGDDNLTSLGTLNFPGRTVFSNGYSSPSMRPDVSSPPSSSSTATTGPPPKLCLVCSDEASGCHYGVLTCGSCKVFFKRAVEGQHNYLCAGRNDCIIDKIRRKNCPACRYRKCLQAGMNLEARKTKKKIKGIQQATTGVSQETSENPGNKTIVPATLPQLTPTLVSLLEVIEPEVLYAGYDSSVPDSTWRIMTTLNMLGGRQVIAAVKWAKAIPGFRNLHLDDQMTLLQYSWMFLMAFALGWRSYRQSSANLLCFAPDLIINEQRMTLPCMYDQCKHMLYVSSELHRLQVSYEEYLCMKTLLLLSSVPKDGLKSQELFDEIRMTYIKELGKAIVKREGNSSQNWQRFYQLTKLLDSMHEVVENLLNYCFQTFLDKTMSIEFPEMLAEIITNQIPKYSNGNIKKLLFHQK
Chain of 3',5'-cyclic-AMP phosphodiesterase 4B (Homo sapiens) (Q07343 whole entry, looked up): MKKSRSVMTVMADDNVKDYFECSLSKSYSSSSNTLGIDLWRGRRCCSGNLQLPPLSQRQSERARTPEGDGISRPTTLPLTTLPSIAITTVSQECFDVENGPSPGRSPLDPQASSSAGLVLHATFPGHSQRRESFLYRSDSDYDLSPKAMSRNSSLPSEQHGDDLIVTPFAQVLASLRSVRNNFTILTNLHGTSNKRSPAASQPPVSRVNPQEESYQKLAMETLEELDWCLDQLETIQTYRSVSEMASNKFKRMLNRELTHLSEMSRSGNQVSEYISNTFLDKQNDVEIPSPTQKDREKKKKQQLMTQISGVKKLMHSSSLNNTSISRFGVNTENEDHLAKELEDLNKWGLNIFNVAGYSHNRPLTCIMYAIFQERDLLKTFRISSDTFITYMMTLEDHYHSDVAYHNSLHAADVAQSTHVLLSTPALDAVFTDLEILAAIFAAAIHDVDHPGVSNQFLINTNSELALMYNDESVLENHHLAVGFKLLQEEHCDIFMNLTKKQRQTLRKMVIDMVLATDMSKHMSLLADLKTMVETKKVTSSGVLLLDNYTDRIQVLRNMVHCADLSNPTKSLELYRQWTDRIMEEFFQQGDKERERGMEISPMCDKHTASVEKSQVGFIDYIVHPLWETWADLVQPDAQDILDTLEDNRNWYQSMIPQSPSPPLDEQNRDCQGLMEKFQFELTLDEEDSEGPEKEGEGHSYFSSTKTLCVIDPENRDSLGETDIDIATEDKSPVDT
Chain of Lysosomal acid glucosylceramidase (Homo sapiens) (P04062 whole entry, looked up): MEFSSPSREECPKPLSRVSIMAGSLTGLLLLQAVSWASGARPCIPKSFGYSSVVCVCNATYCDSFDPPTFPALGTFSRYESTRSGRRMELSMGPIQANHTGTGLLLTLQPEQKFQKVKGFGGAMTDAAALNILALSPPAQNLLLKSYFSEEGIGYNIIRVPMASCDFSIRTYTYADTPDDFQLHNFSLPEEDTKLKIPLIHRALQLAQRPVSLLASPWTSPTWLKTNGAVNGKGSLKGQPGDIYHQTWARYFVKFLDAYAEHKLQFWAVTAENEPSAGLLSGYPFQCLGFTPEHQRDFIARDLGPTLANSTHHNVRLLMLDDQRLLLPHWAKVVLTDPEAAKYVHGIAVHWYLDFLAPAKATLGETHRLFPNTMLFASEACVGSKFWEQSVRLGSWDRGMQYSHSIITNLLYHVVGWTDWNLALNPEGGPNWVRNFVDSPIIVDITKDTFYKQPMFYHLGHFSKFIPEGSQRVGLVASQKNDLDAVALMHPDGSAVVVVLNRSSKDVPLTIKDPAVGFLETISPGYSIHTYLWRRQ
Chain of Cytochrome P450 1A2 (Homo sapiens) (P05177 whole entry, looked up): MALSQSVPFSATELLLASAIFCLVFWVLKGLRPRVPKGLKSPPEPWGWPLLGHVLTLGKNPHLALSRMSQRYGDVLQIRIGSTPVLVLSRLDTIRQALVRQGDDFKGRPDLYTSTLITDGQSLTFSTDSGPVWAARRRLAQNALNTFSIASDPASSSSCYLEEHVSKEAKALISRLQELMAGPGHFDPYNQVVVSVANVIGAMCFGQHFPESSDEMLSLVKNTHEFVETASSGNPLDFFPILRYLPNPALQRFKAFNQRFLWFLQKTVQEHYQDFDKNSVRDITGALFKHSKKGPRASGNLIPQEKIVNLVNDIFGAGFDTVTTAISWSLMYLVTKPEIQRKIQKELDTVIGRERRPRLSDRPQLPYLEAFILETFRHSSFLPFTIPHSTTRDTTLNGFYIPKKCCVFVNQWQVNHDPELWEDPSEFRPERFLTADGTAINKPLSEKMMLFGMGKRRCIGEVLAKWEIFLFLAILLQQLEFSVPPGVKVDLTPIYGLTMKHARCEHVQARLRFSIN

CNC(=O)[C@H]1O[C@@H](n2cnc3c(N)ncnc32)[C@H](O)[C@H]1O
activity change, negative = inhibition [1]: -1.94% (inactive) | max response [1, 19]: -22.6% | max response [1, 20]: -24.5%

Nc1c2ccccc2nc2ccccc12 (tested in a mixture with another compound)
Potency [2]: inactive | Potency [3]: inactive | outcome [4]: inactive | activity change, negative = inhibition [1]: -15.1% (inactive) | max response [1, 19]: -8% | max response [1, 20]: -17.5% | Potency [5]: inactive

CCC(=O)OC1CCC2C3CCc4cc(O)ccc4C3CC[C@]12C (some centres undefined)
Potency [3]: inactive | outcome [4]: inactive | activity change, negative = inhibition [1]: 3.26% (inactive) | max response [1, 19]: 9.46% | max response [1, 20]: 15.5%

COc1cc(C)c(C(=O)Oc2cc(C)c(C(=O)O)c(O)c2C)c(OC)c1C
Potency [2]: inactive | Potency [3]: inactive | outcome [4]: inactive | activity change, negative = inhibition [1]: 7.39% (inactive) | max response [1, 19]: 9.06% | max response [1, 20]: 19.2%

COCCNc1ncnc2ccc(-c3ccc(N(C)C)cc3)cc12
Potency [6]: > 11.4 µM (inactive) | activity change, negative = inhibition [7]: -29.4% (inactive) | Potency [8]: 0.251 µM (active) | activity change, negative = inhibition [9]: 4.01% (inactive) | activity, negative = inhibition [10]: -5.06% (inactive) | Potency [11]: > 46 µM (inactive) | Potency [12]: > 46 µM (inactive) | Potency [13]: inactive | Potency [14]: inactive | Potency [15]: 7.94 µM (active) | Potency [2]: inactive | activity change, negative = inhibition [1]: -6.08% (inactive) | max response [1, 19]: -1.3% | max response [1, 20]: -8.9% | Potency [16]: 8.91 µM (active) | Potency [17]: 10 µM (active) | Potency [18]: inactive | Potency [5]: inactive

Reference: PubChem BioAssay (NCATS)
